Results as given in PubChem BioAssay (Tox21).
Calls of active or inactive are those of the source. Calls come from the whole dose curve.

target: Gonadotropin-releasing hormone receptor (Homo sapiens) (UniProt P30968); test: Human gonadotropin-releasing hormone receptor (GnRHR) small molecule agonists, calcium flux assay in GnRHR-HEK293 cells (AID 1920063); conditions: calcium flux fluorescence, agonist mode; series mostly up to 57.6 µM; activity change: at the top concentration; note: nearly all actives have a fitted effect of over 35% in size
Source text: National Center for Advancing Translational Sciences [NCATS]
Division of Preclinical Innovation [DPI]
U.S. Environmental Protection Agency [EPA]
National Institutes of Environmental Health Sciences [NIEHS]
National Toxicology Program [NTP]
U.S. Food and Drug Administration [FDA]
Gonadotropin-releasing hormone receptor (GnRHR) is a G-protein-coupled receptor (GPCR) and acts (through phospholipase C) to increase intracellular inositol trisphosphate and then release intracellular calcium stores. Cell-based GnRHR-Hek293 calcium influx assay is using HEK293 cells that have been genetically engineered to express the human GnRHR, which activity can be measured by calcium signaling. A compound/drug can activate (agonist) GnRHR that can be monitored by levels of intracellular calcium.
GnRHR-HEK293 cells developed by Codex Corp contain human GnRHR reporter gene, which was stably integrated into HEK 293 cells. The compound activation can be detected by fluorescence intensity via calcium flux assay. This cell line has been used to screen the Tox21 10K compound library to identify GnRHR agonists.
GnRHR-Hek293 cells were dispensed at 1500cells/4uL/well in 1536-well black wall/clear bottom plates using a multidrop dispenser. After the assay plates were incubated at a 37 C/5% CO2 incubator for 18 hours, 4 uL of Calcium Dye Solution was added to each well. The plates were incubated at 37 C for 1 hour. For agonist mode, 23 nL of compounds dissolved in DMSO, positive controls or DMSO only was transferred to the assay plate by a pin tool station. The fluorescence intensity in the plates was measured using FDSS 7000EX kinetic plate reader with a filter set of Ex/Em=480/540 for 3 min at 1 sec intervals. Each test compound was measured at 15 concentrations and in triplicates.
% is set by controls: 0 for no effect and ±100 for the full control effect.

Chain of Gonadotropin-releasing hormone receptor (Homo sapiens) (P30968 whole entry, looked up): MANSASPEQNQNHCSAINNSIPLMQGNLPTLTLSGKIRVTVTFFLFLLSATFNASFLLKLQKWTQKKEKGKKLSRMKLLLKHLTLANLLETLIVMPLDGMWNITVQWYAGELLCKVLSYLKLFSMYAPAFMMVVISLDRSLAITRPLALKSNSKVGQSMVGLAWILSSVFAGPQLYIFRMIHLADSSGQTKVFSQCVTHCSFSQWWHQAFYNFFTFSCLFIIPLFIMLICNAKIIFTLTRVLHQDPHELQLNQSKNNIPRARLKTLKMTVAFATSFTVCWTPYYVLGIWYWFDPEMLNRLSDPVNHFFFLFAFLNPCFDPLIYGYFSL

SMILES	activity change
COc1c(Br)cc(Br)c(C)c1Br	1.05% (inactive)
C=CCn1c(=O)n([C@@H]2O[C@H](CO)[C@@H](O)[C@H]2O)c2nc(N)[nH]c(=O)c21	0.762% [at 26.4 µM, active compounds read high] (inactive)
CCCCCCCCOc1ccccc1C(=O)Nc1ccc(C(=O)OCC[N+](C)(CC)CC)cc1	1.84% [at 26.4 µM, active compounds read high] (inactive)
O=S1OCCO1	-1.34% (inactive)
Cc1cc(OI)c(C(C)C)cc1-c1cc(C(C)C)c(OI)cc1C	-0.108% [at 26.4 µM, active compounds read high] (inactive)
O=C(O)c1ccccc1C(=O)Nc1ccc(S(=O)(=O)Nc2nccs2)cc1	-1.45% [at 26.4 µM, active compounds read high] (inactive)
c1cc(N(CC2CO2)CC2CO2)ccc1Cc1ccc(N(CC2CO2)CC2CO2)cc1 (stereo not given)	6.05% (inactive)
C/C=C/C=C/COC(=O)C(C)C	0.724% (inactive)
O=c1c(O)c(O)c1=O	-1.3% (inactive)
CCCCOc1ccc(OCCCN2CCOCC2)cc1	5.75% [at 26.4 µM, active compounds read high] (inactive)
CCCCCCC(CCCCCCCCCCC(=O)OCC(COC(C)=O)OC(C)=O)OC(C)=O (stereo not given)	-0.82% [at 26.4 µM, active compounds read high] (inactive)
C/C=C(\C)C(=O)OCCC(C)CCC=C(C)C (stereo not given)	0.147% (inactive)
CN1CCN(c2c(F)cc3c(=O)c(C(=O)O)cn4c3c2SCC4)CC1	-1.55% [at 26.4 µM, active compounds read high] (inactive)
CC/C=C\CCOC(=O)c1ccccc1	0.24% (inactive)
CCCCCCn1c(=O)c2c(ncn2C)n(C)c1=O	0.41% [at 26.4 µM, active compounds read high] (inactive)
CC(=O)O[C@@H]1C(=O)O[C@@H]2[C@H]1OC(=O)[C@@H]2OC(C)=O	0.91% [at 26.4 µM, active compounds read high] (inactive)
COc1ccc(OC)c(NC(=O)CC(C)=O)c1	-0.399% (inactive)
O=C(CCOCCOCCOCCOCCC(=O)Nc1c(I)cc(I)c(C(=O)O)c1I)Nc1c(I)cc(I)c(C(=O)O)c1I	-0.0248% [at 26.4 µM, active compounds read high] (inactive)
CCC1(C)C(=O)N(Cl)C(=O)N1Cl (stereo not given)	-0.808% (inactive)
C[N+](C)(C)CCCCCCCCCC[N+](C)(C)C	-0.0387% [at 26.4 µM, active compounds read high] (inactive)

SMILES	activity change
Cc1ccc2sc3cccc(C)c3c2c1	-1.33% (inactive)
COc1ccc(OC)c(N=Nc2c(O)ccc3ccccc23)c1	4.41% (inactive)
C=CC(=O)OCCOCC(CC)(COCCOC(=O)C=C)COCCOC(=O)C=C	5.45% (inactive)
CCCCOC(=O)C(C)CC (stereo not given)	0.0977% (inactive)
COc1ccc2[nH]c(S(=O)Cc3ncc(C)c(OC)c3C)nc2n1 (stereo not given)	7.89% [at 26.4 µM, active compounds read high] (inactive)
CCOC(=O)C(Br)c1ccccc1 (stereo not given)	-0.821% (inactive)
OC1CCC(C2CCCCC2)CC1 (stereo not given)	5.51% (inactive)
CCCCCCCCCCCC	-0.703% (inactive)
O=C(O)c1cccc(C(=O)O)c1C(=O)O	-0.709% (inactive)
CCCc1ccc(O)c(OC)c1	-2.04% (inactive)
CCOC(=N)CC(=O)OCC	0.0539% (inactive)
O=C(Cn1ccnc1[N+](=O)[O-])NCCO	-0.981% [at 26.4 µM, active compounds read high] (inactive)
CC(=O)CC(C)C	-0.565% (inactive)
COC(=O)c1c(C)cc(O)c(C)c1O	-1.01% (inactive)
Nc1ccc(C(=O)Oc2ccccc2)c(O)c1	-1.59% [at 26.4 µM, active compounds read high] (inactive)
C=CCOC(=O)/C=C\C(=O)OCC=C	-0.369% (inactive)
CCOC(=O)COc1cc(-n2ncc(C(F)(F)F)c(C)c2=O)c(F)cc1Cl	-1.02% (inactive)
CC(C)(O)CCCC1=CCC(C=O)CC1 (stereo not given)	0.039% (inactive)
Cc1ccc(N(CC2=NCCN2)c2cccc(O)c2)cc1	-1.86% [at 26.4 µM, active compounds read high] (inactive)
O=P(O)(O)Oc1ccccc1	-0.0291% (inactive)
